The structures appear in SMILES notation. Screen size: about 5,600 compounds; about 4,100 (73%) were called active. About 4% were inconclusive and are not listed. The set was probably picked from earlier hits. These entries were drawn from the full list. A number with no mark means an inactive call.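 The calls were made as follows: active = mean replicate inhibition above about 95% and at least 55% of replicates individually reaching it (limit read from the data); inconclusive = only one of the two criteria is met; inactive = neither criterion is met.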

The nature of this assay: blockers of Trypanosoma cruzi growth in host cells – cell-based, NIH3T3 host, beta-gal parasite, luminescence, cherry-pick, confirmation (AID 651739). The settings on record: T. cruzi beta-gal in NIH3T3, GalScreen luminescence, 90 h; at 8.35 µM; active compounds read high.
A word on the inhibition: it is the change of the read-out against control, counted positive when it falls. Consider `O=C(NCc1ccccn1)[C@@H]1[C@@H](CO)[C@@H]2Cn3c(ccc(/C=C/c4ccccc4)c3=O)[C@H]1N2CC1CC1`, for which the inhibition is 66.3%.

Turning to `O=C(c1cccnc1)N1CCCCN2[C@@H](CO)[C@H](c3ccc(C#Cc4ccccc4)cc3)[C@@H]2C1`, the inhibition was 112% (active).

`C[C@H]1CN([C@@H](C)CO)S(=O)(=O)c2ccc(C3=CCCCC3)cc2O[C@@H]1CN(C)Cc1ccccc1`: the inhibition is 102% (active).

As for `Cc1noc(C)c1S(=O)(=O)Nc1ccc2c(c1)C(=O)N([C@@H](C)CO)C[C@@H](C)[C@H](CN(C)S(=O)(=O)c1ccc(Cl)cc1)OCCCC[C@H](C)O2`, the inhibition is 99.1% (active).

Turning to `C[C@H]1CN([C@@H](C)CO)C(=O)Cc2cc(NC(=O)Cc3cn(C)c4ccccc34)ccc2O[C@@H]1CN(C)Cc1ccccc1`, the inhibition was 77.4%.

In the case of `O=S(=O)(Cc1ccccc1)N1CCCCN2[C@@H](CO)[C@H](c3ccc(-c4cccnc4)cc3)[C@@H]2C1`, the inhibition is 97.7% (active).

For `CN1c2ccc(-c3ccccc3)cc2[C@H]2[C@H](CCN2C(=O)Cc2ccccn2)[C@H]1CO`, the inhibition was 88.9%.

`Cc1ccc(S(=O)(=O)Nc2ccc3c(c2)C(=O)N([C@@H](C)CO)C[C@@H](C)[C@H](CN(C)C(=O)Nc2cccc4ccccc24)OCCCC[C@H](C)O3)cc1`: the inhibition is 97.1% (active).

For `CC(C)NC(=O)N1[C@H](C#N)[C@H](c2ccc(C#CC3CCCCC3)cc2)[C@H]1CO`, the inhibition was 105% (active).

Regarding `N#C[C@H]1[C@@H](c2ccc(C3=CCCCC3)cc2)[C@@H](CO)N1C(=O)NC1CCCCC1`, the inhibition is 105% (active).

With `O=C(C[C@@H]1C[C@H]2c3cc(NC(=O)C4CCC4)ccc3O[C@H]2[C@@H](CO)O1)NCc1ccc2c(c1)OCO2`, the inhibition is 12.6%.

Consider `COc1ccc(NC(=O)Nc2ccc3c(c2)C(=O)N([C@H](C)CO)C[C@@H](C)[C@H](CN(C)Cc2ccc(Cl)c(Cl)c2)OCCCC[C@@H](C)O3)cc1`, for which the inhibition is 98.8% (active).

As for `CCCN(C)C[C@H]1Oc2cc(C#CC3CCCC3)ccc2S(=O)(=O)N([C@H](C)CO)C[C@@H]1C`, the inhibition is 105% (active).

As to `C[C@@H]1CN([C@H](C)CO)S(=O)(=O)c2ccc(C#C[C@@H](C)O)cc2O[C@@H]1CN(C)Cc1ccc(-c2ccccc2)cc1`, the inhibition is 96.5% (active).

`Cc1ccc(S(=O)(=O)Nc2ccc3c(c2)C(=O)N([C@H](C)CO)C[C@H](C)[C@H](CN(C)C(=O)Nc2ccc(F)cc2)OCCCC[C@H](C)O3)cc1`: the inhibition was 108% (active).

As for `C[C@H](CO)N1C[C@H](C)[C@H](CN(C)Cc2ccc(-c3ccccc3)cc2)Oc2ccc(NC(=O)Nc3ccc(F)cc3)cc2CC1=O`, the inhibition is 110% (active).

In the case of `C[C@@H]1CCCCO[C@H](CN(C)Cc2ccc(C(F)(F)F)cc2)[C@H](C)CN([C@H](C)CO)C(=O)c2cc(NC(=O)Nc3ccc(F)cc3)ccc2O1`, the inhibition is 96.3% (active).

As for `COc1ccc(S(=O)(=O)Nc2ccc3c(c2)C(=O)N([C@@H](C)CO)C[C@H](C)[C@H](CN(C)Cc2ccc(C(F)(F)F)cc2)O3)cc1`, the inhibition was 104% (active).

For the molecule `O=C(Nc1cc(F)ccc1F)N1CCCCN2[C@H](CO)[C@@H](c3ccc(-c4cncnc4)cc3)[C@H]2C1`, the inhibition was 55.4%.

On to `CN(C)C(=O)c1ccc(-c2ccc3c(c2)[C@H]2[C@H](CCN2C(=O)c2ccc4c(c2)OCO4)[C@H](CO)N3)cc1`, for which the inhibition was 100% (active).

Turning to `C[C@H](CO)N1C[C@H](C)[C@@H](CN(C)C(=O)Nc2ccnc(N3CCOCC3)c2)OCc2ccccc2-c2ccccc2C1=O`, the inhibition was 100% (active).

Regarding `C[C@@H]1CN([C@H](C)CO)C(=O)Cc2cc(NC(=O)c3ccncc3)ccc2O[C@H]1CN(C)Cc1ccc(-c2ccccc2)cc1`, the inhibition was 109% (active).

In the case of `CCCC#Cc1ccc([C@@H]2[C@@H](C#N)N(C(=O)C3CCCC3)[C@@H]2CO)cc1`, the inhibition is 107% (active).

With `O=C(CN1CCOCC1)N1CCCCN2[C@@H](CO)[C@H](c3ccc(/C=C/c4ccccc4)cc3)[C@@H]2C1`, the inhibition is 99.6% (active).

Regarding `O=C(C1CCC1)N1CCCCN2[C@H](CO)[C@H](c3ccc(-c4cccc(F)c4)cc3)[C@@H]2C1`, the inhibition was 109% (active).

Regarding `O=C(CN1CCOCC1)N1CCCCN2[C@H](CO)[C@H](c3ccc(-c4ccccc4)cc3)[C@@H]2C1`, the inhibition was 73.7%.

As to `C[C@@H]1CN([C@@H](C)CO)S(=O)(=O)c2ccc(C#Cc3ccc(F)cc3)cc2O[C@H]1CN(C)S(C)(=O)=O`, the inhibition is 85.8%.

Turning to `CO[C@H](CN(C)S(=O)(=O)c1ccc(Cl)cc1)[C@@H](C)CN(Cc1ccccc1Cl)[C@H](C)CO`, the inhibition was 110% (active).

As to `CC(C)CC#Cc1cnc2c(c1)C(=O)N([C@@H](C)CO)C[C@@H](C)[C@H](CN(C)C(=O)Cc1ccncc1)O2`, the inhibition is 76.3%.

Regarding `O=C(Nc1cc(Cl)cc(Cl)c1)N[C@H]1CC[C@@H](CCNS(=O)(=O)c2cccc(F)c2)O[C@H]1CO`, the inhibition is 113% (active).

As for `C[C@H](CO)N1C[C@H](C)[C@@H](CN(C)C(=O)C2CCCCC2)Oc2cc(-c3ccccc3)ccc2S1(=O)=O`, the inhibition was 107% (active).

Consider `C[C@H](CO)N1C[C@H](C)[C@@H](CN(C)Cc2ccc(C(=O)Nc3ccccc3N)cc2)Oc2c(NC(=O)c3ccc(-c4nccs4)cc3)cccc2C1=O`, for which the inhibition is 99.3% (active).

In the case of `CCN(C[C@H]1[C@H](c2ccccc2)[C@H](CO)N1C(=O)C1CC1)C(=O)NC1CCCC1`, the inhibition was -20.8%.

`C[C@H]1CCCCO[C@H](CN(C)Cc2ccccc2)[C@@H](C)CN([C@@H](C)CO)C(=O)c2cc(NC(=O)NC3CCCCC3)ccc2O1`: the inhibition was 111% (active).

Take `C[C@@H]1CN([C@H](C)CO)C(=O)c2cc(NS(C)(=O)=O)ccc2O[C@@H](C)CCCCO[C@H]1CN(C)S(=O)(=O)c1cn(C)cn1`: the inhibition was -9.98%.

Consider `C[C@@H]1CCCCO[C@@H](CN(C)Cc2ccc(C(F)(F)F)cc2)[C@@H](C)CN([C@H](C)CO)C(=O)c2cc(NC(=O)Nc3ccccc3)ccc2O1`, for which the inhibition is 105% (active).

As for `COc1cccc(S(=O)(=O)N2CCCCN3[C@H](C2)[C@H](c2ccc(C#CC(C)C)cc2)[C@@H]3CO)c1`, the inhibition is 102% (active).

Regarding `Cc1ccc(-c2cnc3c(c2)C(=O)N([C@@H](C)CO)C[C@@H](C)[C@H](CN(C)Cc2ccccc2F)O3)cc1`, the inhibition is 102% (active).

In the case of `C[C@H](CO)N1C[C@H](C)[C@H](CN(C)S(=O)(=O)c2ccc(F)cc2)OCCCC[C@H](C)Oc2ccc(NS(=O)(=O)c3ccc(Cl)cc3)cc2C1=O`, the inhibition is 92.1%.

In the case of `C[C@H]1CN([C@@H](C)CO)C(=O)c2cccc(NS(=O)(=O)c3cn(C)cn3)c2O[C@@H]1CN(C)CC1CCCCC1`, the inhibition was 46.2%.

As to `C[C@@H]1CN([C@H](C)CO)C(=O)c2cc(NS(=O)(=O)c3cccs3)ccc2O[C@@H](C)CCCCO[C@@H]1CN(C)S(=O)(=O)c1ccc(Cl)cc1`, the inhibition is 101% (active).

On to `COc1ccc(NC(=O)N(C)C[C@@H]2Oc3c(NC(=O)NC4CCCCC4)cccc3C(=O)N([C@@H](C)CO)C[C@@H]2C)cc1`, for which the inhibition was 51.2%.

As for `C[C@@H]1CN([C@@H](C)CO)S(=O)(=O)c2ccc(-c3ccncc3)cc2O[C@@H]1CN(C)C(=O)Nc1ccc(F)cc1`, the inhibition is 100% (active).

As for `CNC[C@H]1OCCCC[C@@H](C)Oc2ccc(NS(C)(=O)=O)cc2C(=O)N([C@H](C)CO)C[C@H]1C`, the inhibition was -10.3%.

Take `COc1ccccc1C#Cc1ccc([C@@H]2[C@H](CO)N3CCCCN(C(=O)C4CC4)C[C@@H]23)cc1`: the inhibition is 103% (active).

As to `C[C@@H]1CN([C@H](C)CO)C(=O)c2cccc(NC(=O)NC3CCCCC3)c2O[C@H]1CN(C)Cc1ccc(C(F)(F)F)cc1`, the inhibition is 89.1%.

For `C[C@H](CO)N1C[C@H](C)[C@@H](CN(C)S(=O)(=O)c2cccc(F)c2)OCc2ccccc2-c2c(n(C)c3ccccc23)C1=O`, the inhibition was 99.6% (active).

Take `C[C@@H]1CN([C@@H](C)CO)S(=O)(=O)c2ccc(C#Cc3ccc(F)cc3)cc2O[C@H]1CN(C)C(=O)NC1CCCC1`: the inhibition was 105% (active).

As to `COc1ccc(S(=O)(=O)N2CCCCN3[C@H](CO)[C@@H](c4ccc(C#CC(C)C)cc4)[C@H]3C2)cc1`, the inhibition is 109% (active).

Regarding `O=C(c1ccncc1)N1CCCCN2[C@H](CO)[C@H](c3ccc(-c4ccccc4)cc3)[C@H]2C1`, the inhibition was 105% (active).

Take `C[C@H]1CN([C@@H](C)CO)C(=O)CCCn2cc(nn2)CO[C@H]1CN(C)C(=O)c1ccccc1`: the inhibition is 103% (active).

Take `C[C@@H]1CCCCO[C@H](CN(C)S(=O)(=O)c2ccc(Cl)cc2)[C@H](C)CN([C@@H](C)CO)C(=O)c2cc(NS(=O)(=O)c3cccs3)ccc2O1`: the inhibition is 105% (active).

For `COc1ccc(S(=O)(=O)Nc2ccc3c(c2)C(=O)N([C@H](C)CO)C[C@H](C)[C@H](CN(C)Cc2ccc(C(F)(F)F)cc2)O3)cc1`, the inhibition is 106% (active).

Regarding `Cc1ccc(S(=O)(=O)N(C)C[C@@H]2Oc3c(NC(=O)c4nc5ccccc5s4)cccc3C(=O)N([C@H](C)CO)C[C@@H]2C)cc1`, the inhibition is 95.2% (active).

Take `C[C@H](CO)N1C[C@H](C)[C@@H](CN(C)Cc2ccc(C(F)(F)F)cc2)OCCCC[C@H](C)Oc2ccc(NC(=O)C3CCCCC3)cc2C1=O`: the inhibition was 98.1% (active).

As to `CC(=O)N1[C@H](CNC(=O)C2CC2)[C@@H](c2ccc(-c3cccc(F)c3)cc2)[C@@H]1CO`, the inhibition was 19.2%.

Regarding `O=C(Nc1ccc(Cl)cc1)N[C@@H]1CC[C@@H](CCNC(=O)c2ccccc2F)O[C@H]1CO`, the inhibition was 45.6%.

Consider `C[C@H]1CCCCO[C@H](CN(C)Cc2ccc(C(F)(F)F)cc2)[C@@H](C)CN([C@@H](C)CO)C(=O)c2cc(NC(=O)C3CCCCC3)ccc2O1`, for which the inhibition was 100% (active).

Take `Cc1ccc(S(=O)(=O)N(C)C[C@H]2OCCCC[C@H](C)Oc3ccc(NC(=O)Cc4ccccc4)cc3C(=O)N([C@@H](C)CO)C[C@@H]2C)cc1`: the inhibition is 110% (active).

Regarding `CC(C)CC#Cc1ccc2c(c1)O[C@H](CN(C)Cc1cccnc1)[C@H](C)CN([C@@H](C)CO)S2(=O)=O`, the inhibition was 98.7% (active).
